Source: PubChem BioAssay (National Center for Advancing Translational Sciences (NCATS))
This is a sample that favours compounds with a hit; in the whole collection about 3.8% have one here.
Nrf2 inh: blocks Nrf2 signaling. A549 ARE-Fluc reporter, luciferase luminescence, 18-24 h. Potency, µM (series often up to 46 µM), usual class: inhibitors. 2.1% of 360,000 active. AID 504444; further: nearly all actives have a fitted effect of over 60% in size
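Concentration-response testing used A549 ARE_Fluc cells at 5000 cells/well. Following an 18-24 h compound incubation, viability was read by fluorescence (Ex 405/Em 525) and luciferase output by luminescence.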
mIDH1 inhibitor: blocks human mutant IDH1 R132H enzyme | O75874 | IDH1-R132H enzyme, NADPH consumption, diaphorase/resazurin fluorescence | Potency, µM (doses to about 76.6 µM), hits mostly inhibitors | 0.093% of 390,000 active | AID 602179; further: nearly all actives have a fitted effect of over 65% in size
Target sequence (O75874 whole entry R132H, stated change not applied): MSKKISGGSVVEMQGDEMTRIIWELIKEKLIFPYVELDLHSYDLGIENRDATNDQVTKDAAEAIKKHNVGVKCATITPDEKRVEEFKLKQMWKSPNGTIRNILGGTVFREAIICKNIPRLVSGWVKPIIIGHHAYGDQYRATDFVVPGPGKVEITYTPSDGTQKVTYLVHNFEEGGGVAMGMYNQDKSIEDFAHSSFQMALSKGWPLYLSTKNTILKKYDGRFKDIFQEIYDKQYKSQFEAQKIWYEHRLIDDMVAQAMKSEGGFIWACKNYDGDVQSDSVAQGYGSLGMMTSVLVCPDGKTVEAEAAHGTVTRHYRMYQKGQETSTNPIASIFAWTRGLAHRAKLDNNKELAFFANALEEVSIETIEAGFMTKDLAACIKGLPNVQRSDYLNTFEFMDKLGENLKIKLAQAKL
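IDH1-R132H (0.5 ug/mL dispensed) in pH 7.5 Tris buffer was preincubated 30 min with compound, then given a substrate mix of 0.016 mM NADPH and 2 mM alpha-KG for 80 min at room temperature; remaining NADPH was read by diaphorase/resazurin fluorescence.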
ELG1 DNA repair: blocks ELG1-dependent DNA repair in HEK293T cells. HEK293T ELG1-luciferase reporter, luminescence, 16 h; DNA damage induced by 5-fluorouridine. Potency, µM (series often up to 46.1 µM), actives largely listed as inhibitors. 2.3% of 330,000 active. AID 504467; further: nearly all actives have a fitted effect of over 55% in size
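HEK293T cells expressing luciferase-tagged ELG1 (2,000/well) received 5-Fluorouridine plus compound or DMSO for 16 hr at 37 °C. Luciferase was read by ONE-Glo luminescence after 30 min at room temperature.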
A549 tox-1: counter-screen for Nrf2 inhibitors: cytotoxicity in A549 cells. A549 ARE-Fluc cells, CellTiter-Fluor viability, 18-24 h. AID 504648. Potency, µM (titrated, usually from 46 µM), usual class: inhibitors. 0.16% of 390,000 active
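A549 ARE_Fluc cells in 5% FBS OPTI-MEM were exposed to compounds in concentration-response for 18-24 h at 37 deg C. Viability was read by CellTiter-Fluor fluorescence (Ex 405/Em 525) after 30 min, before the luciferase read.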
Nrf2 ARE act: Nrf2 pathway activation. AREc32 ARE-luciferase reporter (MCF7-derived line), luminescence, 24 h. AID 624171. Potency, µM (top dose mostly 46.1 µM), usual class: activators. 0.31% of 410,000 active; further: nearly all actives have a fitted effect of over 65% in size
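For detection, Steady-Glo was added and plates sat 30 min at RT; before that, AREc32_Fluc cells grown overnight in OPTI-MEM/5% FBS had been treated with 23 nL compound for 24 hr at 37 deg C.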
FLuc counter 3: blocks purified firefly luciferase in Nrf2 counterscreen | shares compounds with Nrf2 inh | purified firefly luciferase, luminescence inhibition | Potency, µM (series often up to 57.5 µM), most hits filed as inhibitors | 4% of 1,400 active; further: nearly all actives have a fitted effect of over 65% in size
A549 tox-2: counter-screen for Nrf2 inhibitors: cytotoxicity in A549 ARE cells; AID 720523; A549 ARE-Fluc cells, cytotoxicity counterscreen; 2% of 1,400 active; Potency, µM (series often up to 46.1 µM), hits mostly inhibitors; shares compounds with Nrf2 inh;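 further: cells exposed to compounds for 18 to 24 hours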
Nrf2 ARE inh: Nrf2 inhibition confirmed, A549 ARE-luciferase; shares compounds with Nrf2 inh; A549 ARE-firefly luciferase reporter, luminescence; Potency, µM (titrated, usually from 46.1 µM), actives largely listed as inhibitors; 74% of 1,400 active; AID 720524; further: nearly all actives have a fitted effect of over 65% in size
Hits are given with their value; i = inactive; ? = inconclusive; nt = no result shown. The call rests on the fitted dose curve; in most records, active means well fitted curve in the direction sought with a large enough effect; inconclusive means small, poorly fitted or top-dose-only effect, or another doubt; inactive means no such curve, though single readings can be large; an effect the other way counts as inactive or inconclusive.

SMILES	Nrf2 inh	mIDH1 inhibitor	ELG1 DNA repair	A549 tox-1	Nrf2 ARE act	FLuc counter 3	A549 tox-2	Nrf2 ARE inh
CC(C)c1nc2sc3c(c2c(=O)[nH]1)CC(C)(C)OC3	i	i	i	i	i	nt	nt	nt
FC(F)(F)c1cccc(N2CCN(c3ncnc4c3nc3n4CCCC3)CC2)c1	1.6µM	i	nt	i	i	i	i	2.1µM
COc1ccc(C(=O)Nc2ccc(Cl)c(S(=O)(=O)Nc3ccccc3OC)c2)cc1	7.3µM	i	?	i	i	?	i	9.2µM
CCC1(c2ccccc2)NC(=O)N(CC(=O)Nc2cccc(S(=O)(=O)N3CCCCC3)c2)C1=O (stereo not drawn)	i	i	?	i	i	nt	nt	nt
COc1ccc(/C=C2\SC(=O)N(CCCC(=O)Nc3cc(Cl)ccc3C(=O)O)C2=O)cc1	0.731µM	i	2.06µM	i	i	12µM	i	1.46µM
COc1ccc(C(=O)C2CCCN(S(=O)(=O)c3ccc(C(C)=O)cc3)C2)c(C)c1 (stereo not drawn)	8.2µM	i	i	i	i	i	i	nt
O=C(COC(=O)c1ccccc1NCCO)Nc1cccc(S(=O)(=O)NC2=NCCCCC2)c1	i	i	i	i	i	nt	nt	nt
CC(CNC(=O)c1cnn(-c2ccc(F)cc2)c1-n1cccc1)c1ccccc1 (stereo not drawn)	?	i	nt	i	i	nt	nt	nt
CN(C)c1nc(-c2ccccn2)nnc1-c1ccccc1	?	i	?	?	i	i	i	12µM
COc1ccccc1NC(=O)c1ccc(NC(=O)CSc2nc(N)cc(=O)[nH]2)cc1	i	i	?	i	i	nt	nt	nt
COc1ccccc1C(=O)NCCCNC(=O)c1cccnc1	1.84µM	i	?	i	i	i	i	i
CCCOC(c1ccccc1)(c1ccc(C(F)(F)F)cc1)C(Oc1nc(C)cc(C)n1)C(=O)O (stereo not drawn)	3.3µM	i	i	i	i	i	i	1.8µM
CSc1nc2nc3c(cc2c(=O)n1-c1ccccc1C)CCCC3	5.8µM	i	?	?	i	i	i	nt
O=c1cc(CN2CCN(c3ccccc3)CC2)c2ccccc2o1	nt	nt	nt	nt	i	nt	nt	nt
CCOP(=O)(OCC)C(NC(=O)Nc1ccc(Cl)c(Cl)c1)c1ccccc1 (stereo not drawn)	i	i	i	i	i	nt	nt	nt
CCOC(=O)C(C)Sc1nnc2ccc3ccccc3n12 (stereo not drawn)	i	i	nt	i	i	nt	nt	nt
COc1ccc(NC(=O)CN(C)C(=O)c2cccc(S(=O)(=O)N3CCN(c4ccc(F)cc4)CC3)c2)cc1	5.8µM	i	nt	?	i	i	i	18.4µM
COc1ccc(Cl)cc1NC(=O)CN(c1cccc(C)c1C)S(C)(=O)=O	i	i	nt	i	i	nt	nt	nt
CCc1ccc(CNC(=O)CCn2c(=O)c3cccn3c3ccc(F)cc32)cc1	i	i	nt	i	i	nt	nt	nt
Cc1ccc(NS(=O)(=O)c2ccc3c(c2)N(C)CCO3)cc1C	?	nt	nt	i	nt	nt	nt	nt
CC(C)(C)OC(=O)NCCCC[C@@H](C(=O)NCCCCCCCCCCC(=O)N1CCN(C(=O)OC(C)(C)C)CC1)n1cc(CCO)nn1	?	i	?	?	i	nt	nt	nt
Cc1c(C(C)NC(=O)c2cc(COc3cccc4cnccc34)on2)cnn1C (stereo not drawn)	8.2µM	i	3.7µM	i	i	i	i	7.3µM
CC[N+](C)(CC)CCOC(=O)C(O)(c1ccccc1)C1CCCCC1 (stereo not drawn)	7.31µM	i	i	i	i	i	9.2µM	?
CCOC(=O)N1CCC(Nc2ncnc3c2cnn3-c2ccc(C)cc2C)CC1	8.2µM	i	?	i	i	i	i	13µM
CO[C@H]1C[C@@H]2CC[C@@H](C)[C@@](O)(O2)C(=O)C(=O)N2CCCC[C@H]2C(=O)O[C@H]([C@H](C)C[C@@H]2CC[C@@H](O)[C@H](OC)C2)CC(=O)[C@H](C)/C=C(/C)[C@@H](O)[C@@H](OC)C(=O)[C@H](C)C[C@H](C)C=C/C=C\C=C/1C	?	nt	nt	i	nt	nt	nt	nt
CCOC(=O)N1CCN(C(=O)c2ccc(Cn3c(=S)[nH]c4cc5c(cc4c3=O)OCO5)cc2)CC1	9.2µM	i	23.1µM	?	i	i	i	8.2µM
CSc1ccc(CN2CCC(C)(Oc3cnc(Cl)c4ccccc34)C2)cc1 (stereo not drawn)	nt	nt	nt	nt	i	nt	nt	nt
Cc1noc2ncnc(N3CCN(c4cccc(C(F)(F)F)c4)CC3)c12	8.2µM	i	nt	i	i	i	i	8.2µM
CC1(C)CC(N2CCCC2)=CC(=[N+]2CCCCC2)C1	4.11µM	i	1.16µM	i	i	i	i	5.17µM
COc1cc([N+](=O)[O-])cc(/C=N/NC(=O)c2ccc(NC(=O)c3ccc(C)cc3)cc2)c1O	4.61µM	i	?	?	i	i	?	6.51µM
